High-throughput results (PubChem BioAssay)
Compounds with a hit are over-represented: about 10% of the library has one in this group of screens.
NIH3T3 tox: kills NIH 3T3 cells | 4.3% of 94,000 active | Potency, µM (titrated, usually from 96.7 µM), for inactives: at the highest dose activity change, negative = cytotoxicity, hits mostly inhibitors | NIH 3T3 viability, CellTiter-Glo ATP luminescence, 48-72 h | AID 1345082; note: nearly all actives have a fitted effect of over 55% in size
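Cells were seeded at 400 per well, treated with pin-transferred compound, and kept 48 or 72 hr at 37 °C before CellTiter-Glo addition and luminescence imaging of cellular ATP.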
hNpr1 antagonist: antagonists of human natriuretic peptide receptor Npr1 | P16066 | HEK293 hNpr1 GloSensor cGMP, ANP-stimulated luminescence | Potency, µM (top dose mostly 46.3 µM), for the others: at the highest dose activity change, negative = inhibition, usual class: inhibitors | 1.6% of 76,000 active; calls by dose curve; note: nearly all actives have a fitted effect of over 60% in size
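HEK293 cells stably expressing human Npr1 and cGMP GloSensor pGS-40F, loaded 2 h with 2% GloSensor reagent, given compound 30 min at room temperature. Luminescence read before and 20 min after 0.1 nM hNppA.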
Luciferase inh: inhibitors of firefly (Photinus pyralis) luciferase; P08659; purified P. pyralis luciferase, luminescence, biochemical; Potency, µM (doses to about 115 µM), usual class: inhibitors; 2.5% of 76,000 active; note: nearly all actives have a fitted effect of over 65% in size
Target sequence (P08659 whole entry, looked up): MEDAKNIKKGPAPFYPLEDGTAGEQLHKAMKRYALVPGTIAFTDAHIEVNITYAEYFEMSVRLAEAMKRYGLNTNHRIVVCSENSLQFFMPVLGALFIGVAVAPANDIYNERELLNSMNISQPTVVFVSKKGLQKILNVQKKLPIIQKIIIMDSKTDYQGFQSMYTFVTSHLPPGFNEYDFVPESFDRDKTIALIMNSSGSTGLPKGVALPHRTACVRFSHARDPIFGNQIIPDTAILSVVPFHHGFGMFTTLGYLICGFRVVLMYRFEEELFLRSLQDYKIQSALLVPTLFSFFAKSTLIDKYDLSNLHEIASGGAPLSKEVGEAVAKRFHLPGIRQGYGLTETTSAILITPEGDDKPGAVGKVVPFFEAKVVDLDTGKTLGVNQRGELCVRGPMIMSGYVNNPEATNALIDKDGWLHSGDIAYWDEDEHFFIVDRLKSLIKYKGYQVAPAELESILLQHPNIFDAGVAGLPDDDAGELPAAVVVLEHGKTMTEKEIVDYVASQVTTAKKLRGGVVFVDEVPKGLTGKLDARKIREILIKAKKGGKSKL
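Cell-free enzyme assay, 10nM P. pyralis luciferase, luciferin and ATP each at 10uM. Inhibition profiled over a 6-point titration, read as luminescence.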
GPT2 inhibitor: GPT2 alanine aminotransferase inhibition. Q8TD30. Recombinant GPT2, coupled pyruvate oxidase/HRP Amplex Red fluorescence. Potency, µM (series often up to 57.7 µM), without a hit: top-dose activity change, negative = inhibition, actives largely listed as inhibitors. 0.25% of 100,000 active. AID 1671188; note: nearly all actives have a fitted effect of over 60% in size
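Fluorescence of coupled pyruvate oxidase/HRP/Amplex Red system (50uM Amplex, 30 min, dark) reports pyruvate formed by GPT2. Enzyme reaction: 10ng/uL GPT2, 2mM L-alanine, 250uM a-KG, 30 min room temperature, pH 7.5; 50uM AOA control.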
HEK293 tox: HEK 293 cell cytotoxicity | HEK 293 viability, ATP luminescence (CellTiter-Glo), 48-72 h | Potency, µM (highest dose often 115 µM), for the others: at the highest dose activity change, negative = cytotoxicity, hits mostly inhibitors | 6.6% of 94,000 active | AID 1345083; note: nearly all actives have a fitted effect of over 60% in size
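CellTiter-Glo luminescence (cellular ATP) was read after 48 or 72 hr of compound exposure at 37 degree Celsius. Cells were HEK 293 plated at 250 cells/well.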
The depositor's hits bear a star; i = inactive; ? = inconclusive; / = no result given; ! = not confirmed by another sample; [ ] = another dose, or the depositor's remark. Unless noted, calls come from the whole dose curve; as a rule, active = well fitted curve in the direction sought with a large enough effect; inconclusive = small, poorly fitted or top-dose-only effect, or another doubt; inactive = no such curve, though single readings can be large; an effect the other way counts as inactive or inconclusive. % is set by controls: 0 for no effect and ±100 for the full control effect; potency is the fitted concentration of half-maximal effect.

SMILES | NIH3T3 tox | hNpr1 antagonist | Luciferase inh | GPT2 inhibitor | HEK293 tox
O=C(NCc1ccccc1)c1ccc2nnc(-c3ccoc3)n2c1 | ? | / | / | 2%[88.5 µM] | -8%[172 µM]
COc1cccc(OC)c1CN1CC(O)CN(C(=O)COc2ccccc2)CC1=O (stereo not drawn) | ? | / | / | / | -8%
CN1CC(=O)N(c2cccnc2)Cc2c1ncnc2N1CCC(O)CC1 | i | -16%[70.6 µM] | i | i | i
COc1ccc(Cl)cc1C(=O)NC1CCN(c2cc(-c3cccs3)[nH]n2)CC1 | 7.9µM* | -22% | i | -18% | ?
CC(C)CCNC[C@H]1O[C@H](Cc2cc(-c3ccc(F)cc3)on2)CC[C@@H]1O | 50µM* | ? | ? | i | 89µM*
CCC(O)c1cc2n(n1)CCN(C(=O)c1cn(-c3ccccc3)nn1)C2 (stereo not drawn) | -25% | 5% | i | -4% | -6%
CCNC(=O)C1CCN(C(=O)c2ccc3nc(-c4ccccc4)cn3c2)C1 (stereo not drawn) | i | -1% | 35µM* | 2% | -2%
Cc1ccc2c(n1)N(C)[C@H](CO)CCN(Cc1ccc(F)cc1)C2 | -13%[174 µM] | 0%[70.6 µM] | i | -27%[88.5 µM] | -18%[172 µM]
O=C(Nc1ccccc1)N1CCN(c2nccc(Nc3ccccc3F)n2)CC1 | 45µM* | / | / | i | ?
O=C(c1cc(F)ccc1F)N1CC(Oc2ccccc2-c2nc(C3CC3)no2)C1 | ? | / | / | 0% | ?
CCOc1cc(=O)n2c(c1C(=O)Nc1ccc(C(C)C)cc1)CCCC2 | 4% | 2% | i | -4% | -5%
N#C[C@@H]1C[C@H](F)CN1C(=O)CNC1[C@H]2CN(C(=O)c3ccc(F)cc3)C[C@@H]12 (stereo partly drawn) | / | / | / | i | /
O=C(NCc1ccc(F)cc1)C1CCN(Cc2ccccc2-c2ccccc2F)CC1 | 32µM* | / | / | / | 32µM*
COc1ccc(-c2cc(C(=O)Nc3cccc(C(F)(F)F)c3)c3cnn(C)c3n2)cc1 | ? | / | / | / | 35µM*
Cc1cc(C)c(C)c(S(=O)(=O)NC2CCN(c3ccc(=O)n(CC4CC4)n3)CC2)c1C | ? | ? | i | i | 32µM*
Cc1nn2c(c1-c1ccccc1-c1ccccc1)N(C(=O)Cc1ccccn1)CCC2 | -4%[138 µM] | -10%[70.6 µM] | i | -7%[88.5 µM] | ?
CC1(COCC2CC2)COc2ccc(C(=O)Nc3ccccc3)cc2N1 (stereo not drawn) | ? | -30%[70.6 µM] | 22µM* | i | ?
O=C(NCc1ccccc1F)c1ccc2nc(-c3ccccn3)oc2c1 | ? | / | / | -3%[88.5 µM] | 71µM*
COc1cccc(-c2cc(-c3ccncc3)c3cncn3c2)c1OC | ? | -4%[70.6 µM] | i | -12%[88.5 µM] | 89µM*
CCN1c2cc(C(=O)Nc3cccc(OC)c3)ccc2C(=O)N2CCCCC21 (stereo not drawn) | ? | -14% | i | i | 45µM*
COC[C@H]1C[C@H]2C[C@H](OC(=O)Nc3cccc(Cl)c3)[C@@H](NC(=O)Nc3cccc(Cl)c3)[C@@]2(O)CO1 | ? | / | / | -4%[17.1 µM] | ?
Cc1ccccc1N(C)C1CN(Cc2ccc(C(F)(F)F)cc2)C1 | ? | / | / | 3% | 100µM*
COCC(=O)N1CCC(C(=O)N2CCC(c3nc4ncccc4[nH]3)CC2)CC1 | -16% | / | / | i | -9%
Cc1nn2c(c1-c1ccccc1OCc1ccccc1)N(Cc1cccnc1)CCC2 | ? | -20%[70.6 µM] | i | 4%[88.5 µM] | 63µM*
O=C(c1cc(COc2ccccc2F)[nH]n1)N1CCOCC1 | -4% | -1% | 32µM* | 3% | i
SMILES | NIH3T3 tox | hNpr1 antagonist | Luciferase inh | GPT2 inhibitor | HEK293 tox
CCOc1ccc(-c2cc3c(=O)n(CC(O)c4ccc(C(C)C)cc4)ccn3n2)cc1 (stereo not drawn) | -15% | 3% | i | i | 6%
COc1ccc(-c2cn3cc(C(=O)NCC4CCCCC4)nc3s2)cc1 | -31% | / | / | i | ?
Cc1cccc(NC(=O)N2CCc3c(C(=O)N(C)Cc4ccco4)cccc32)c1 | ? | -19% | ? | -10% | ?
COCCn1c(=O)c(C(=O)N2CCOCC2)nc2cccnc21 | -16%[138 µM] | / | / | i | -1%[172 µM]
Cc1ccc2nc([C@H]3CCN(Cc4ccc(S(C)(=O)=O)cc4)C3)[nH]c2c1 | -26%[174 µM] | -17%[70.6 µM] | i | 5%[88.5 µM] | 79µM*
O=C(C1CCCN1c1nccc(Nc2ccccc2F)n1)N1CCN(Cc2ccccc2)CC1 (stereo not drawn) | ? | / | / | i | 32µM*
